According to PubChem BioAssay (NCI):
About 83,000 compounds went through this panel and 20% of them were active in at least one assay; those are over-represented in the sample as a whole.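 A percent growth of 40 corresponds to 60% growth inhibition; 0 means no net growth; -100 means all cells died. Active threshold: below 10.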 Active and inactive are the calls of the source.

Legend:
Assay in all cases: NCI-60 one-dose screen, 48 h (100 = growth as untreated, 0 = no growth, -100 = all killed)
Conditions in all cases: 10 µM
[1] = test system: DU-145 prostate
[2] = test system: K-562 leukemia
[3] = test system: MDA-MB-231 breast
[4] = test system: SF-268 CNS
[5] = test system: SF-295 CNS
[6] = test system: SF-539 CNS
[7] = test system: UACC-257 melanoma
[8] = test system: M14 melanoma
[9] = test system: HCT-15 colon
[10] = test system: HT29 colon
[11] = test system: SNB-75 CNS
[12] = test system: SNB-19 CNS
[13] = test system: U251 CNS
[14] = test system: PC-3 prostate
[15] = test system: SK-MEL-5 melanoma
[16] = test system: UACC-62 melanoma
[17] = test system: LOX IMVI melanoma
[18] = test system: SK-MEL-28 melanoma
[19] = test system: MALME-3M melanoma
[20] = test system: RXF 393 renal

Measured: growth

COc1cc2c(cc1OC)C(C(CCCCCC(CCC(C)C)C1NCCc3cc(OC)c(OC)cc31)CCC(C)C)NCC2 (stereo not drawn)
active: [1] -100% | [3] -81.9% | [4] -95.7% | [5] -77.5% | [6] -97.4% | [7] -92.5% | [8] -93.6% | [9] -100% | [10] -95.3% | [11] -99.5% | [12] -47.5% | [13] -99% | [14] -92.3% | [15] -96.4% | [16] -91.5% | [17] -100% | [18] -100%
inactive: [2] 13.6%

C[C@H]1[C@H](OC(=O)CCC(=O)O)O[C@@H]2O[C@]3(C)CC[C@H]4[C@H](C)CC[C@@H]1[C@@]24OO3
inactive: [1] 82.7% | [19] 74.8% | [3] 65.1% | [20] 55.9% | [4] 55.6% | [5] 11.6% | [6] 31.9% | [7] 50.8% | [8] 39.7% | [9] 16.7% | [10] 23.8% | [11] 61.8% | [12] 57.9% | [13] 36.5% | [14] 25% | [15] 28% | [16] 36.4% | [18] 70.5%
active: [17] -49.5%

Clc1ccc2c(c1)C(N1CCNCC1)=Nc1ccccc1O2
active: [19] 2.69% | [7] -18.3% | [18] -10.9%
inactive: [1] 68.4% | [3] 19.4% | [20] 27.2% | [4] 52.9% | [5] 58% | [6] 73.4% | [8] 15.7% | [9] 47.5% | [10] 11.6% | [11] 16.4% | [12] 67.6% | [13] 41.7% | [14] 40% | [15] 10.4% | [16] 30.4% | [17] 39%

CC(C)Cc1ccc([C@H](C)C(=O)O)cc1
inactive: [1] 122% | [19] 107% | [3] 108% | [20] 114% | [4] 111% | [5] 99% | [6] 104% | [7] 107% | [8] 101% | [9] 97% | [10] 106% | [11] 79.4% | [12] 108% | [13] 101% | [14] 93.6% | [15] 102% | [17] 101% | [18] 109%

COc1cc2nc(SCC(=O)Nc3cc(OC)c(OC)c(OC)c3)n(Cc3ccccc3)c(=O)c2cc1OC
inactive: [1] 54.6% | [19] 45.6% | [3] 41% | [20] 36.7% | [4] 39.5% | [5] 45.8% | [7] 20.6% | [8] 39.3% | [9] 90.2% | [10] 61.9% | [12] 63.7% | [14] 35.8% | [15] 67.2% | [16] 76.3% | [17] 68.7% | [18] 60.5%
active: [6] 6.77% | [11] -1.98% | [13] 6.92%

CCN(CC)CCCC(C)N=C(C1=C(C(=NC(C)CCCN(CC)CC)c2cccc(OC)c2)C(=O)NC1=O)c1cccc(OC)c1 (stereo not drawn)
active: [1] -5.08% | [2] -44.2% | [20] -64.8% | [4] -29.5% | [5] -53.5% | [6] -85.3% | [7] -95.2% | [8] -77.5% | [9] -30.7% | [10] -10.5% | [11] -28.5% | [13] -51.3% | [14] 3.15% | [15] -93.8% | [16] -75.4% | [17] -73.9% | [18] -69.1%

Nc1nc(Cl)nc2c1ncn2C1O[C@H](CO)[C@@H](O)[C@@H]1F (stereo partly drawn)
inactive: [19] 60.9% | [3] 70% | [20] 42.2% | [5] 14.2% | [6] 37.7% | [7] 22.7% | [9] 48.1% | [10] 41.2% | [11] 37% | [12] 19% | [13] 27% | [14] 60.5% | [15] 32.1% | [18] 73.8%
active: [1] -3.84% | [4] 9.03% | [8] -48.4% | [16] -10.3% | [17] 4.83%

CCN1CC(CCN2CCOCC2)C(C(c2ccccc2)c2ccccc2)C1=O (stereo not drawn)
inactive: [1] 118% | [19] 120% | [3] 87.6% | [20] 107% | [4] 112% | [5] 89.9% | [6] 111% | [7] 105% | [8] 108% | [9] 94.1% | [10] 102% | [11] 102% | [12] 102% | [13] 101% | [14] 82.7% | [15] 100% | [16] 94.8% | [17] 97.2% | [18] 116%

COc1ccc(C(=O)CC(CC(=O)c2ccc(OC)cc2)c2c(C)nn(-c3ccccc3)c2Cl)cc1
inactive: [1] 110% | [19] 92.4% | [3] 90.9% | [20] 98.4% | [4] 101% | [5] 92.2% | [7] 118% | [8] 90.5% | [9] 100% | [10] 87% | [11] 91.3% | [12] 93.3% | [13] 102% | [14] 85.6% | [15] 90.2% | [16] 88.3% | [17] 83.3% | [18] 105%

Nc1nc(N)c(N)c(Nc2ccc(CCO)cc2)n1
inactive: [1] 102% | [3] 95.3% | [20] 109% | [4] 103% | [5] 105% | [6] 111% | [7] 103% | [8] 97.2% | [9] 115% | [10] 104% | [12] 124% | [13] 96.6% | [14] 96.8% | [15] 99.4% | [16] 97.5% | [17] 97.2% | [18] 113%

CCC(=O)OC1CCC2C3CCC(=O)OC3C(C)(CCC(=O)O)CC12C (stereo not drawn)
inactive: [3] 19.6% | [4] 50.1% | [7] 55.7% | [8] 25.8% | [9] 24.2% | [12] 62.8% | [13] 28.3% | [14] 31.4% | [16] 45.9% | [17] 30.9% | [18] 59.8%
active: [2] 2.12% | [5] -18.6% | [6] 5.18% | [10] 4.42% | [11] -1.91% | [15] -83.5%

Cc1c(C(N)=O)sc2c1c(=O)n(Cc1ccccc1)c1nnc(-c3ccc(Br)cc3)n21
inactive: [1] 31.7% | [3] 18.8% | [20] 15.9% | [4] 29.4% | [5] 15.8% | [6] 13.1% | [9] 25.3% | [10] 28.6% | [12] 51.8% | [13] 11.5% | [14] 37.2% | [18] 46.2%
active: [7] -0.619% | [8] -22.5% | [15] -38.2% | [16] 6.17% | [17] 5.15%

CN(C)c1ccc(/C=N/NC(=O)c2ccccc2Nc2cccc(C(F)(F)F)c2)cc1
inactive: [2] 77.8% | [3] 70.9% | [4] 93.7% | [5] 111% | [6] 105% | [7] 101% | [8] 105% | [9] 78.2% | [10] 97.2% | [11] 94.4% | [12] 92.7% | [13] 81.1% | [14] 76.1% | [15] 81.8% | [16] 86.3% | [17] 65.3% | [18] 91.2%

O=C(N/N=C/c1ccc(Cl)cc1)c1ccccc1Nc1cccc(C(F)(F)F)c1
inactive: [2] 59.9% | [3] 74.5% | [4] 84.6% | [5] 86.8% | [6] 48.9% | [7] 96.9% | [8] 91.5% | [9] 79.1% | [10] 75.8% | [11] 78.7% | [12] 88.4% | [13] 72% | [14] 71.6% | [15] 34% | [16] 76.4% | [17] 83.7% | [18] 79.8%

COc1ccccc1/C=N\N/C(N)=N\N=C\c1ccccc1OC
active: [2] 2.34% | [5] 5.03% | [6] -35.5% | [8] -3.67% | [9] 1.27% | [10] -1.01% | [13] 5.71% | [15] -30% | [17] 5.74%
inactive: [3] 21.7% | [4] 41.4% | [7] 46.3% | [11] 21.5% | [12] 35.3% | [14] 29.3% | [16] 19.7% | [18] 56.9%

Nc1c(Br)cc(Br)c2c1[nH]c(=O)c1ccccc12
active: [11] -33.9%
inactive: [2] 78.4% | [19] 47.8% | [3] 54.8% | [20] 26.2% | [4] 76.9% | [5] 73.1% | [6] 83.7% | [7] 87.9% | [8] 100% | [9] 75.2% | [10] 98.4% | [12] 94.1% | [14] 80.3% | [15] 71.3% | [16] 87.6% | [17] 83.7% | [18] 86.8%

Cc1cc(Cl)ccc1Nc1nc(C(F)(F)F)ccc1C(=O)N/N=C/c1c(Cl)cccc1Cl
active: [2] 7.36% | [3] -17.2% | [5] -37.7% | [6] 5.69% | [8] 7.93% | [9] 9.11% | [10] 3.29% | [11] -16.4% | [13] -1.74% | [14] -13.7% | [15] -85.4% | [16] -12.9%
inactive: [4] 12.8% | [7] 13.1% | [12] 13.5% | [17] 10% | [18] 24.7%
